Here are results for 22 sequences from the OligoGym collection.
Note: reference of the scale not given here.

For one test, the target named is SYCP2L. Description: pooled miR-30 sensor sort-seq; sequence = guide strand. Particulars: shRNA.
TAGGTTTTTCTTCATCTTCTGA returned a sensor-assay potency score (higher = more potent) of -0.679.

The sequence TTCTATAACACAAATCAGCGAC registered a sensor-assay potency score (higher = more potent) of -0.297.

Take TTGATTGTTGTGACTTAGCAAA: the sensor-assay potency score (higher = more potent) is -1.27.

Sequence TATATAAAAAGTGACACTCTGA showed a sensor-assay potency score (higher = more potent) of -0.257.

In the case of TTCTTTGTAGCTGATAATCATG, the sensor-assay potency score (higher = more potent) was -1.28.

In the case of AATATCTTTATCTTCTCCGTTT, the sensor-assay potency score (higher = more potent) is -0.529.

For TTGGTCACCAAGTCTGTTGTTT, the sensor-assay potency score (higher = more potent) is -0.185.

In turn, TTCATGACTTCTTTGTAGCTGA displayed a sensor-assay potency score (higher = more potent) of 0.227.

Consider ATCTTCTATAACACAAATCAGC, for which the sensor-assay potency score (higher = more potent) was -1.67.

As to TTCATCACCGCTTCCTTCGGAA, the sensor-assay potency score (higher = more potent) was -0.0578.

The sequence TTATTGATCTGTCAAGACGGTA had a sensor-assay potency score (higher = more potent) of -0.997.

The next test addresses SYN3. The test is described as above. The note with it: shRNA.
In turn, TTTGGAGACAACAAGGTCGGCC gave a sensor-assay potency score (higher = more potent) of -0.0801.

Sequence TTTGCTGCTGTGGAGATCCGGA had a sensor-assay potency score (higher = more potent) of -0.473.

Sequence TTTTGGAGACAACAAGGTCGGC showed a sensor-assay potency score (higher = more potent) of -0.766.

Regarding TTCCACATGCTCTCCAATCAGC, the sensor-assay potency score (higher = more potent) was -0.957.

TAGTTGGATCCAATTTTCTGGA yielded a sensor-assay potency score (higher = more potent) of -1.06.

On to TCGATCACCAACAGGATCCTGG, for which the sensor-assay potency score (higher = more potent) is -0.321.

The sequence TTGTAGACGGAGTAGAGAGAGT returned a sensor-assay potency score (higher = more potent) of -1.24.

In turn, TTCCACTTTGATCTTTCCCATT came in with a sensor-assay potency score (higher = more potent) of -1.45.

In the case of TAATCTCTGCCATCCTTGCTGT, the sensor-assay potency score (higher = more potent) was -0.283.

With TTTCTGGATGCGGATGTCGTAC, the sensor-assay potency score (higher = more potent) was -1.02.

With TTGGCCTCGTCTTCACTTGGGG, the sensor-assay potency score (higher = more potent) is -0.142.
